Target: T1, Aspartate--tRNA(Asp/Asn) ligase (Mycobacterium tuberculosis (strain ATCC 25618 / H37Rv)) (UniProt P9WFW3); further: in the data most compounds retested in dose-response had high values
T1 sequence (whole entry): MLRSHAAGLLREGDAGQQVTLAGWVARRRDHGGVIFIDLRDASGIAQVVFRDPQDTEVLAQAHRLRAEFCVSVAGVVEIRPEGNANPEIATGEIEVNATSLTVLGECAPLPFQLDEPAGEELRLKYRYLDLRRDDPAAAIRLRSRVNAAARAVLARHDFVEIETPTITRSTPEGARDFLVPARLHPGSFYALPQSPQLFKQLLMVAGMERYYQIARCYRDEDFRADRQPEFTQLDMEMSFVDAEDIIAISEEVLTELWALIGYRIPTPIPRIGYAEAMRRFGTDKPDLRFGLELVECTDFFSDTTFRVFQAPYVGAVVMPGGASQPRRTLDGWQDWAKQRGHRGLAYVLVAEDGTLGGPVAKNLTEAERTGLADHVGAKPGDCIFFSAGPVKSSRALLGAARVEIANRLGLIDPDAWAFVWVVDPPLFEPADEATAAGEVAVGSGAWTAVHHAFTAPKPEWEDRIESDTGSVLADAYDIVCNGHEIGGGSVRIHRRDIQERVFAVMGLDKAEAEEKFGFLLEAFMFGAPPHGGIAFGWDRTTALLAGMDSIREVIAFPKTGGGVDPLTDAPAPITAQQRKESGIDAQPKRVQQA
Experiment: Assay for Asp RNA synthetase-1 from Mycobacterium tuberculosis
Format: functional
Design: scale not given: direction of the effect not stated beside the values
Settings: 30 µM

Compound | Percent Effect [%]
CNC(=O)c1cccc(CNC(=O)C2CC(=O)N(CCN(C)C)C2)c1 (stereo not given) | -2.01
Cn1cc(CNc2ncnc3c2CCN(Cc2ccsc2)CC3)cn1 | 1.05
CC(C)(N)CN1CCC(c2nnc(CN3CCCC3)n2C2CC2)CC1 | -1.87
COc1ccccc1CN(C)c1nccc(-c2cn(C)nc2C)n1 | -1.34
COc1cccc(S(=O)(=O)CCN2CCC3(CC2)OCCO3)c1 | -0.724
O=C(c1cncc(N2CCC3(CCNCC3)CC2)n1)N1CCCC1 | -3.85
CC(C)c1nc(CN(C)C2CCN(Cc3nc(C4CC4)no3)C2)no1 (stereo not given) | 5.06
c1cnn(CC2CN(CC3CCCC3)CCO2)c1 (stereo not given) | -6.1
CCC1c2ccsc2CCN1C(=O)NCCNc1ncccn1 (stereo not given) | -3.52
Cn1cccc1C1CCCN1C(=O)NCCCn1cccn1 (stereo not given) | -1
CC(NC(=O)NCCCn1cccn1)c1cccnc1 (stereo not given) | -3.83
Cc1cccc(OCCC(=O)N2CCN(S(=O)(=O)N(C)C)CC2)c1C | -1.74
O=C(NCCNS(=O)(=O)c1ccc2c(c1)CCCC2)c1ccoc1 | 8.29
N#Cc1ccc(C2CC(=O)Nc3c2cnn3C2CCCC2)cc1 (stereo not given) | -5.3
COc1ccc(Cc2nnc(SC)o2)cc1OC | -2.13
Cc1ccc(C(=O)N2CCN(S(C)(=O)=O)CC2)cc1N1CCNC1=O | -4.61
O=C1N(Cc2ccc(F)c(F)c2)CCCC12CCN(C1CCSCC1)C2 (stereo not given) | -5.55
CNC(=O)NC(=O)CN1CCC(c2c[nH]c3ccc(OC)cc23)CC1 | -2.54
N#Cc1ccc(C(=O)N2CC[C@H]3[C@@H]2CCC(=O)N3c2ccccc2)cc1 | 0.485
CCc1nc(NS(=O)(=O)c2cc(C)ccc2F)no1 | -2.52

Compound | Percent Effect [%]
COc1ccc(CNC(C)c2cccc(Cl)c2)c(OC)c1OC (stereo not given) | -3.05
COc1ccccc1OCc1cc(C(=O)N2CC=CC2C(C)C)n[nH]1 (stereo not given) | -0.752
CN(C)CCn1c(=O)oc2ccc(NC(=O)c3cc(Cl)c[nH]3)cc21 | 5.07
CCc1nc(CCNC(=O)Nc2ccc(C(=O)NC)cc2C)cs1 | -2.88
CC(C)c1cccc(CSc2nnc(CN3CCCC3=O)o2)n1 | 1.44
C[C@H]1C[C@H]2CN(C(=O)c3ccncn3)CC[C@H]2O1 | -0.436
N#CC(Sc1nnnn1C1CCOCC1)C1CCCCC1 (stereo not given) | -2.4
CCNC(=O)NC(=O)CSC(C)c1ccccc1F (stereo not given) | 2.19
CCOc1ncccc1NC(=O)c1sccc1C | -0.501
Cc1cc(F)ccc1OC1(C(=O)O)CCN(Cc2cccnc2N)CC1 | -3.76
COCC(c1cccc(C(F)(F)F)c1)N(C)C(=O)c1cc(C)n[nH]1 (stereo not given) | 1.86
CSCCC1c2nc[nH]c2CCN1Cc1ccnc2ccccc12 (stereo not given) | 5.78
Cc1cc(CN(C)C2CCCN(c3cccnn3)C2)on1 (stereo not given) | 0.172
Cc1ccc(C#N)c(N2CCC(c3nccn3CCN(C)C)CC2)n1 | -1.39
CS(=O)(=O)NCC(=O)N1CCCC1c1noc(C2CC2)n1 (stereo not given) | 0.264
Cc1cc(C2CCCN2C(=O)NCc2cccc(F)c2)on1 (stereo not given) | -1.23
COc1ncccc1NC(=O)N1CCC(CN2CCOCC2)CC1 | -3.02
Cc1nnsc1C(=O)N1CCC2(CC1)c1nc[nH]c1CCN2CC(C)C | -1.53
Cc1nn(C)c(C)c1C1COCCN1c1ncnc2sccc12 (stereo not given) | 0.54
CC(C)CC(=O)N1CCCn2cnc(CN3CCCC3=O)c2C1 | -3.68

Target: Shiga toxin 2 (Escherichia coli O157:H7) (UniProt P09385+P09386)
Experiment: E. coli 0.157:H7 Shiga Toxin SOP - stx2 screening assay
Format: functional
Design: scale not given: direction of the effect not stated beside the values
Settings: 30 µM

Compound | Percent Effect [%]
CC(C)c1nc(CN(C)C2CCN(Cc3nc(C4CC4)no3)C2)no1 (stereo not given) | -26.4
c1cnn(CC2CN(CC3CCCC3)CCO2)c1 (stereo not given) | -0.337
CCC1c2ccsc2CCN1C(=O)NCCNc1ncccn1 (stereo not given) | 10.9
Cc1cccc(OCCC(=O)N2CCN(S(=O)(=O)N(C)C)CC2)c1C | -7.47
N#Cc1ccc(C(=O)N2CC[C@H]3[C@@H]2CCC(=O)N3c2ccccc2)cc1 | -9.64
COc1ccccc1OCc1cc(C(=O)N2CC=CC2C(C)C)n[nH]1 (stereo not given) | 15.8
C[C@H]1C[C@H]2CN(C(=O)c3ccncn3)CC[C@H]2O1 | -34.2
CCOc1ncccc1NC(=O)c1sccc1C | -11.1
COCC(c1cccc(C(F)(F)F)c1)N(C)C(=O)c1cc(C)n[nH]1 (stereo not given) | 24.9
CC(C)CC(=O)N1CCCn2cnc(CN3CCCC3=O)c2C1 | -15.8
